Where “and” joins values, the source holds several entries; their conditions need not be identical. Equal values may be shown once.
assay: yeast TOR pathway CIT2-GFP reporter retest – flow cytometry, third cherry pick, single plex, confirmation (AID 504340);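 also: median GFP fluorescence over all cells with no mother versus daughter split; sample signal as a ratio to the plate DMSO mean so 100% equals DMSO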; conditions: S. cerevisiae CIT2-GFP strain, 3 h, at 10 µM, stronger effect = higher value;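 active = GFP response above 150% of the DMSO control; inconclusive = Under 70 cell events counted for a yeast strain; inactive = the rest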

GFP response vs DMSO, inactive:
COc1cccc(N/C=C/C(=O)c2ccc(Cl)cc2)c1 107%
Cc1ccc2nc(-c3ccc(NC(=O)c4cccnc4)cc3)oc2c1 104%
COc1ccccc1-c1cc(C(F)(F)F)nc(S(=O)(=O)CCCC(=O)NC(C)C)n1 104% and 94.5%
FC(F)Oc1cccc2cccnc12 97.7%
Nc1ncnc(Nc2cc(Cl)cc(Cl)c2)c1[N+](=O)[O-] 97.7%
C=CCNc1nc(N)c([N+](=O)[O-])c(Nc2ccccc2OC)n1 127%
NC(=O)c1ccnc2c(O)cccc12 101%
OCc1ccnc2c(O)cccc12 94.5%
OCc1ccc(O)c2ncccc12 91.2%
NC(=O)COc1cccc2cccnc12 104%
C/C(=N\NC(=O)c1ccccc1)c1ccccc1F 104%
O=C(Nc1ccc(-c2nc3ccccc3o2)cc1)c1cccnc1 96.1%
Cn1c(NCCCO)nc2c(c1=O)C1(CCCCC1)Cc1ccccc1-2 117%
COc1ccc(OC)c(Nc2nc(NCCC(C)C)nc(N)c2[N+](=O)[O-])c1 103%
Oc1ccc(F)c2cccnc12 101%
Cc1ccc2c(Cl)cc(Cl)c(OCC(=O)O)c2n1 109%
CC1=NNC(=O)/C1=C\c1cn(-c2ccccc2)nc1-c1ccc(F)cc1 124%
CN1CCN(C(=O)c2cc(COc3ccc(F)cc3Cl)on2)CC1c1ccccc1 (stereo not drawn) 106%
